Screens (PubChem)
This is a sample that favours compounds with a hit; in the whole collection about 7.3% have one here.
SMN2 splice enh – SMN2 splice variant enhancement; HEK293 SMN2-luciferase splicing reporter, luminescence, 30-36 h; Potency, µM (top dose mostly 46.1 µM), actives largely listed as activators; 210,000 compounds, 2.8% hits; AID 1458; also: nearly all actives have a fitted effect of over 55% in size
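HEK293 cells carry an SMN2 […]–luciferase reporter in which exon 7 inclusion puts luciferase in frame. Cells were plated 10-12 h before compound addition, then incubated 30-36 h at 37C. ONE-Glo luminescence was read; sodium butyrate at 4.5 mM final served as control.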
NPC1 promoter act – NPC1 promoter activation; Huh7 NPC1 promoter luciferase reporter, 24 h; Potency, µM (titrated, usually from 9.22 µM), most hits filed as activators; 320,000 compounds, 2.4% hits; AID 485313; also: nearly all actives have a fitted effect of over 60% in size
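Compounds in DMSO were transferred onto Huh7 NPC1-luciferase reporter cells pre-incubated 2 h; after 24 h at 37 °C, Amplite reagent was dispensed and luminescence recorded 10 min later.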
FLuc modulator – inhibits or activates purified firefly luciferase, miR-21 counter-screen; Potency, µM (series often up to 57.5 µM), hits mostly inhibitors; 360,000 compounds, 6.9% hits; P08659; purified FLuc, Km substrates, luminescence inhibition; also: nearly all actives have a fitted effect of over 55% in size
Target sequence (P08659 whole entry, looked up): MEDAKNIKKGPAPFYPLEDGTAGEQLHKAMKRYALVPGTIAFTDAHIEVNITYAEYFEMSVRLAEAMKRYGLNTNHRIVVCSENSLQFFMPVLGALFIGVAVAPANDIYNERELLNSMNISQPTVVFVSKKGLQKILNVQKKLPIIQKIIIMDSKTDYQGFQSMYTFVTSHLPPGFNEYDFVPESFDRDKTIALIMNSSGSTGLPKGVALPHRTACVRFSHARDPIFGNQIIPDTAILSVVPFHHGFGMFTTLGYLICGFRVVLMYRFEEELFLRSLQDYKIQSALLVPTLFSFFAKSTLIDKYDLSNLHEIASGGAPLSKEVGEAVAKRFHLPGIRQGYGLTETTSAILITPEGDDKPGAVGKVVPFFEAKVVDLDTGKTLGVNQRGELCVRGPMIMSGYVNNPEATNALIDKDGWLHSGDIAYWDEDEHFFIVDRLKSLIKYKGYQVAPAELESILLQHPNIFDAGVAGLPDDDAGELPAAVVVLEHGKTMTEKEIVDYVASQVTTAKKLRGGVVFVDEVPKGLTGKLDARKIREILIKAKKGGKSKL
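Purified P. pyralis luciferase, 10 nM final, with Km-level 10 uM D-luciferin and 10 uM ATP in 50 mM Tris acetate pH 7.5, 10 mM Mg acetate, 0.01% Tween-20, 0.05% BSA; 6-point qHTS titration about 60 µM downward; luminescence read.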
Luc counter – counter-screen: inhibitors of Kinase-Glo firefly luciferase. Q27757. 200,000 compounds, 0.28% hits. Potency, µM (doses to about 38.3 µM), usual class: inhibitors. Kinase-Glo luciferase, ATP luminescence, 8 min; also: nearly all actives have a fitted effect of over 60% in size
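Inhibition of Kinase-Glo luciferase light generation was assessed at 10 uM ATP in pH 7.2 imidazole buffer, with luminescence measured after eight minutes at ambient temperature.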
Rab9 prom act – Rab9 promoter activation | Huh7 Rab9 promoter-luciferase reporter, luminescence, 24 h | Potency, µM (titrated, usually from 9.22 µM), actives largely listed as activators | 320,000 compounds, 2.8% hits; also: nearly all actives have a fitted effect of over 60% in size
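Cells were plated at 1500 per well in reduced-serum medium with 10% FBS and left 2 h. Compound in DMSO was then added for 24 h at 37 °C. Reporter signal was read by luminescence after 10 min with luciferase detection reagent.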
ELG1 genotox – induces genotoxicity in HEK293T cells with luciferase-tagged ELG1 | AID 504466 | Potency, µM (titrated, usually from 46 µM), usual class: activators | HEK293T ELG1-luciferase reporter, luminescence, 16 h | 330,000 compounds, 1.3% hits; also: nearly all actives have a fitted effect of over 60% in size
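Reporter readout depends on ELG1 protein level, which increases with genetic stress. After 16 hr compound exposure at 37 °C, luciferase activity was quantified using ONE-Glo.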
Large screens that a line does not name were inactive. Calls follow the shape of the dose curve; as a rule, active = well fitted curve in the direction sought with a large enough effect; inconclusive = small, poorly fitted or top-dose-only effect, or another doubt; inactive = no such curve, though single readings can be large; an effect the other way counts as inactive or inconclusive.

CC(=O)N/C(=C\c1ccccc1)C(=O)OCC(=O)Nc1cc(S(=O)(=O)N(C)C)ccc1C	none (no result: SMN2 splice enh, Luc counter)
Nc1ccc2nc(SCc3cccc(F)c3)sc2c1	SMN2 splice enh 13µM, NPC1 promoter act inconclusive, FLuc modulator 4.8µM, Rab9 prom act 4.5µM, ELG1 genotox inconclusive
O=C(NCCN1CCCCC1)c1ccc(Cn2c(SCc3ccccc3)nc3cccnc32)cc1	FLuc modulator 12µM (no result: NPC1 promoter act, Luc counter, Rab9 prom act, ELG1 genotox)
Fc1ccc2c(c1)C(c1ccncc1)=NNC(c1ccc(Br)cc1)=N2	none
Cc1ccc(C(=O)Nc2ccc(C(=O)N3CCCCC3)cc2)o1	NPC1 promoter act inconclusive, FLuc modulator 23.9µM, Rab9 prom act inconclusive, ELG1 genotox inconclusive (no result: SMN2 splice enh, Luc counter)
Cc1ccc(CNC(=O)C(=O)NCCC2CCCCN2S(=O)(=O)c2cccs2)cc1 (centres undefined)	none (no result: SMN2 splice enh, Luc counter)
Clc1nn2cnnc2c2ccccc12	none (no result: SMN2 splice enh)
O=c1c2ccccc2nnn1CSc1nnc2ccccn12	SMN2 splice enh 12.6µM, NPC1 promoter act 3.55µM, FLuc modulator 15.1µM, Rab9 prom act 3.16µM, ELG1 genotox 18.4µM
CCOc1ccc(-c2csc(NC(=O)C3CCCO3)n2)cc1 (centres undefined)	FLuc modulator 15µM, ELG1 genotox inconclusive
O=C(/C=C\Nc1ccc2c(c1)OCO2)c1ccccn1	NPC1 promoter act inconclusive, FLuc modulator 0.076µM, Luc counter 14µM, Rab9 prom act inconclusive, ELG1 genotox inconclusive
Cc1ccc(C(=O)Nc2ccc(NC(=O)c3ccc(C)o3)cc2)o1	none (no result: SMN2 splice enh, Luc counter)
Cc1nc(Nc2nc(CSc3nc4ccccc4[nH]3)cc(=O)[nH]2)nc2ccccc12	none
Nc1ccc2oc(-c3ccc4nc[nH]c4c3)nc2c1	SMN2 splice enh 13µM, NPC1 promoter act inconclusive, FLuc modulator 1.9µM, Rab9 prom act inconclusive, ELG1 genotox inconclusive
O=C(O)CCC(=O)Nc1ccc(S(=O)(=O)Nc2nccs2)cc1	none
CCc1ccc(-c2cc(C(=O)NN3CCOCC3)c3ccccc3n2)s1	FLuc modulator 7.6µM
Cc1cc(C(F)(F)F)c(C#N)c(SCC(=O)Nc2nc3cc(Br)ccc3s2)n1	Rab9 prom act 3.2µM
COc1cc(N=c2c([N+](=O)[O-])nn(-c3ccc4c(c3)OCCO4)n2O)cc(OC)c1	SMN2 splice enh 13µM, FLuc modulator inconclusive, Rab9 prom act inconclusive
Cc1c(C(=O)Nc2ccc3c(c2)OCCO3)oc2ccc(Br)cc12	FLuc modulator 5.36µM, Rab9 prom act inconclusive, ELG1 genotox inconclusive (no result: SMN2 splice enh, Luc counter)
Cc1cc(NC(=O)c2cc3n(n2)C(C(F)(F)F)CC(c2ccco2)N3)no1 (centres undefined)	none
CC1CCCCN1Cc1c(O)ccc2c(=O)c(-c3nc4ccccc4s3)c(N)oc12 (centres undefined)	FLuc modulator 12µM
CCOc1ccc(-c2nnc(-c3cccs3)o2)cc1OCC	NPC1 promoter act 3.5µM, FLuc modulator inconclusive, Rab9 prom act inconclusive, ELG1 genotox inconclusive
CCCn1c(SC2C(=O)CC(C)(C)CC2=O)nc2c1c(=O)n(C)c(=O)n2C	none
COc1ccccc1NC(=O)CN1C(=O)CC(c2ccc(C)c(C)c2)=Nc2ccccc21	FLuc modulator 13.5µM (no result: SMN2 splice enh, NPC1 promoter act, Luc counter, Rab9 prom act, ELG1 genotox)
CCN1CCN(CC(=O)Nc2ccc3c(c2)OCCO3)C(=O)C1=O	none
COc1ccccc1C(=O)Nc1ccc2c(c1)OCO2	NPC1 promoter act inconclusive, FLuc modulator 13.5µM, Rab9 prom act 2.51µM, ELG1 genotox 14.6µM
CCn1nc(C)c(/C=N\NC(=O)c2ccc3c(c2)OCO3)c1C	FLuc modulator 24µM
COc1ccccc1N1CCN(C(CNS(=O)(=O)c2ccccc2)c2ccccc2)CC1 (centres undefined)	none (no result: SMN2 splice enh, Luc counter)
COc1ccc(/C=N/NC(=O)C2(C)NC(C)(C)Cc3ccccc32)cc1 (centres undefined)	none
COC(=O)c1c(-c2ccc(F)cc2)csc1NC(=O)c1ccco1	NPC1 promoter act inconclusive, FLuc modulator 7.6µM, Rab9 prom act 2.2µM
O=C(CSCc1ccccc1)N1CCN(c2cccc(C(F)(F)F)c2)CC1	none
CC(C)(C)c1cc(C(=O)NNC(=O)Nc2cccc(Cl)c2)n(Cc2ccccc2)n1	none (no result: SMN2 splice enh, Luc counter)
COc1ccc(C2CC(c3ccccc3)=NN2c2ccc(Cl)c(C(=O)O)c2)cc1 (centres undefined)	FLuc modulator 21µM (no result: SMN2 splice enh)
